“And” between values parts separate entries of the source, which are not always exact repeats. Equal values may be shown once. Results filed as inconclusive are left out. A call without a number means that no potency is given here. The source made the active and inactive calls. Unless noted, calls come from the whole dose curve; as a rule, active = well fitted curve in the direction sought with a large enough effect; inconclusive = small, poorly fitted or top-dose-only effect, or another doubt; inactive = no such curve, though single readings can be large; an effect the other way counts as inactive or inconclusive.
Legend:
[1] = qHTS assay for measurement of the activity of small molecule inhibitors on Zika virus induced Caspase-3 activity in human iPSC derived neural progenitor cells (hNPCs) (AID 1224857); note: nearly all actives have a fitted effect of over 65% in size; note: potency is the fitted concentration of half-maximal effect
How it was run: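 Caspase-3/7 induction by a 6-hour ZIKV infection was quantified with a luminescent Caspase-Glo 3/7 reagent incubated 30 minutes at room temperature. Compounds were preincubated with hNPCs for 1 hour; inhibition was calculated against uninfected and infected control wells.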

[2] = NS1 protein of Zika virus - qHTS assay to identify small molecule inhibitors in human HEK 293 cells (AID 1347053); note: nearly all actives have a fitted effect of over 55% in size
How it was run: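 In this cell-based screen, HEK 293 cultures received compound for one hour before Zika MR766 at MOI = 0.5. NS1 was quantified 24 hours later by TR-FRET, normalized to virus-free wells and infected wells.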

[3] = P-glycoprotein substrates identified in KB-8-5-11 adenocarcinoma cell line, qHTS therapeutic library screen (AID 1346987); note: nearly all actives have a fitted effect of over 65% in size
How it was run: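 Human cervical adenocarcinoma KB-8-5-11 cells, selected in colchicine to over-express P-gp and assayed without it, were exposed for 72 h to titrated compounds. An ATP-based luminescent viability signal gave AC50.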

[4] = target: Hexokinase-4 (Homo sapiens) + Glucokinase regulatory protein (Homo sapiens) (UniProt P35557+Q14397); experiment: qHTS assay for inhibitors of recombinant human GCK-GKRP interaction: HTRF assay (AID 743207)
How it was run: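 HTRF binding of 5 nM GST-GCK and 5 nM FLAG-GKRP with 2 uM S6P in pH 7.1 Hepes buffer (MgCl2, KCl, DTT, Tween 20, BSA). Anti-FLAG XL665 and anti-GST donor added, 60 min at room temperature; 665/615 nm read, normalized to with- and without-GCK controls.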

[5] = qHTS assay for measurement of the activity of small molecule inhibitors on Zika virus induced Caspase-3 activity in human astrocytoma cells (AID 1224859)
How it was run: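 In SNB-19 cells plated at 250 cells/well and grown 16-20 h, compounds were applied 1 h before ZIKV (2 FFU/cell). Six hours later caspase-3/7 luminescence was recorded.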

[6] = target: Atrial natriuretic peptide receptor 1 (Homo sapiens) (UniProt P16066); experiment: Natriuretic polypeptide receptor (hNpr1) antagonism - Pilot screen (AID 1347049; calls by dose curve;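 note: HEK293 cells with hNpr1 and GloSensor cGMP luciferase stimulated by 0.1 nM hNppA; agonist-evoked cGMP luminescence read 20 min after hNppA addition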)
How it was run: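 Receptor antagonism read as cGMP-dependent luminescence in hNpr1/pGS-40F HEK293 cells: pre-read after 30 min compound exposure, post-read 20 min after hNppA agonist at 0.1 nM final, all at room temperature, protected from light; A-71915 titration as control.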

[7] = target: Atrial natriuretic peptide receptor 2 (Homo sapiens) (UniProt P20594); experiment: Natriuretic polypeptide receptor (hNpr2) antagonism - Pilot subtype selectivity assay (AID 1347050; calls by dose curve)
How it was run: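 Antagonist mode: compounds (LOPAC1280, seven 1:5 dilutions) added 30 min before 1 nM hNppC stimulation of hNpr2-HEK293 cGMP-sensor cells; luminescence read before and 20 min after agonist at ambient temperature.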

[8] = qHTS Assay for Identifying Gametocytocidal Compounds (AID 743244); note: potency is the fitted concentration of half-maximal effect;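 for max response: actives lower the fluorescent signal which means gametocytes are killed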; conditions: P. falciparum 3D7 stage III-V gametocytes, alamarBlue, 72 h; max response: stronger effect = lower value
How it was run: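 Late gametocytes (III–V), P. falciparum 3D7; 72 h drug, then 24 h alamarBlue; resazurin reduction read by fluorescence.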

[9] = Natriuretic polypeptide receptor (hNpr1) antagonism - Pilot counterscreen GloSensor control cell line (AID 1347045; calls by dose curve)
How it was run: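 The SNP-driven cGMP luminescence signal (50 uM, 20 min, room temperature) was measured in GloSensor HEK293 control cells. Compounds were tested as a LOPAC titration series and preincubated for 30-50 min.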

[10] = qHTS profiling for inhibitors of Plasmodium falciparum (3D7) proliferation (AID 743322; call rule not given here;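 note: infected erythrocytes exposed to compound for 72 h before lysis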); conditions: P. falciparum 3D7 proliferation; at 28.7 µM (top of the series)
How it was run: (§1)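 Parasite DNA was quantified by SYBR Green I fluorescence (ex 485, em 535 nm) after overnight lysis in saponin/Triton buffer at room temperature. Cultures at 0.3% parasitemia and 2.5% hematocrit were first exposed to compound for 72 h at 37 C; signals were normalised to artemisinin (0.29 uM) and vehicle wells.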

[11] = qHTS profiling for inhibitors of Plasmodium falciparum (DD2) proliferation (AID 743323; call rule not given here); conditions: lower = more inhibition; at 28.7 µM (top of the series)
How it was run: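 SYBR Green fluorescence (ex 485, em 535 nm) of lysed cultures gives parasite DNA content; wells normalized to artemisinin (0.29 uM) and DMSO controls. Infected red cells: 0.3% parasitemia, 2.5% hematocrit, 72 h, 37 C.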

[12] = qHTS profiling for inhibitors of Plasmodium falciparum (HB3) proliferation (AID 743324); conditions: Plasmodium falciparum HB3 blood-stage proliferation; at 28.7 µM (top of the series)
How it was run: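 SYBR Green fluorescence (485 ex/535 em) of lysed cultures, incubated overnight at room temperature in the dark, quantifies parasite DNA. Infected erythrocytes at 0.3% parasitemia and 2.5% hematocrit were exposed 72 h; values normalized to DMSO and 0.29 uM artemisinin controls.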

[13] = qHTS assay to identify small molecule inhibitors of chordoma cells - UCH-1 (AID 1259355); note: nearly all actives have a fitted effect of over 55% in size
How it was run: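 800 cells/well, overnight attach; compounds pinned at 15 concs, then auranofin/camptothecin/doxorubicin/rubitecan/topotecan combo added; 48hr 37 C, 5% CO2; CellTiter-Glo, 30min RT, luminescence.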

[14] = qHTS assay to identify small molecule inhibitors of chordoma cells - UCH-2 (AID 1259356)
[15] = qHTS profiling of the MIPE4 collection as inhibitors of Plasmodium falciparum (3D7) proliferation (AID 743344; call rule not given here); conditions: P. falciparum 3D7 in erythrocytes, SYBR Green DNA fluorescence, 72 h; at 28.5 µM (top of the series)
How it was run: as §1

[16] = qHTS profiling of the MIPE4 collection as inhibitors of Plasmodium falciparum (DD2) proliferation (AID 743345; call rule not given here); conditions: P. falciparum Dd2 in erythrocytes, SYBR Green DNA, 72 h; at 28.5 µM (top of the series)
How it was run: as §1

[17] = qHTS profiling of the MIPE4 collection as inhibitors of Plasmodium falciparum (DD2) proliferation (Rep 2) (AID 743346; call rule not given here); conditions: P. falciparum Dd2 in erythrocytes, SYBR Green DNA, 72 h; at 28.5 µM (top of the series)
How it was run: as §1

[18] = qHTS profiling of the MIPE4 collection as inhibitors of Plasmodium falciparum (HB3) proliferation (AID 743347; call rule not given here); conditions: P. falciparum HB3 in erythrocytes, SYBR Green DNA, 72 h; at 28.5 µM (top of the series)
How it was run: as §1

Atrial natriuretic peptide receptor 1 (Homo sapiens), sequence (P16066 whole entry, looked up): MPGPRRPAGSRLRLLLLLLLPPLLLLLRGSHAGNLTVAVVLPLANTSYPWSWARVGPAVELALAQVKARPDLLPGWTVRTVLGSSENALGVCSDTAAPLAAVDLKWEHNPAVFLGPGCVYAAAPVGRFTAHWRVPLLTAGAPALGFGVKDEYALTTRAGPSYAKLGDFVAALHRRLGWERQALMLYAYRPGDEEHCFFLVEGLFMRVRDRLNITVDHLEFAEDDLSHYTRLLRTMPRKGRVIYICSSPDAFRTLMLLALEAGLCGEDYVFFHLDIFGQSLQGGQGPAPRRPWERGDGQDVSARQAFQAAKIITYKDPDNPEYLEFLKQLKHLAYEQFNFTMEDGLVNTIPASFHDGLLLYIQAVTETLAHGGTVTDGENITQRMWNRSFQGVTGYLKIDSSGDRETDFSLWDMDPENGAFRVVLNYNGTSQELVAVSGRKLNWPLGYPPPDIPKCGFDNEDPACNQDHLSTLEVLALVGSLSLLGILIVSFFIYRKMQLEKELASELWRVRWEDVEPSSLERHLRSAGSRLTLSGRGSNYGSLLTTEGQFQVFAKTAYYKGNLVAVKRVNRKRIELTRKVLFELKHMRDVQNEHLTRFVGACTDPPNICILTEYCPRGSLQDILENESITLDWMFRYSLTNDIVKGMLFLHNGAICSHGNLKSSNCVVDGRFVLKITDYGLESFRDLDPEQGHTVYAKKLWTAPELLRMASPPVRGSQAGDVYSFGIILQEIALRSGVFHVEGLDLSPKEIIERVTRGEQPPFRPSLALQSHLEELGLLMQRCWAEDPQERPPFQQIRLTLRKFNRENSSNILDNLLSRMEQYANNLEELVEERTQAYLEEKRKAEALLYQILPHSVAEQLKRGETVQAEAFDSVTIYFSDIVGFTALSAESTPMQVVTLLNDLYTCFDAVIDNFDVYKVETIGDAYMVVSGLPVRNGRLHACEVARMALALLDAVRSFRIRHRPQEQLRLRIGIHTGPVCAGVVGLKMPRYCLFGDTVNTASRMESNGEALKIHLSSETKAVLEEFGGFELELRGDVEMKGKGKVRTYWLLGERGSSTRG
Hexokinase-4 (Homo sapiens) + Glucokinase regulatory protein (Homo sapiens), sequence (P35557 whole entry, looked up): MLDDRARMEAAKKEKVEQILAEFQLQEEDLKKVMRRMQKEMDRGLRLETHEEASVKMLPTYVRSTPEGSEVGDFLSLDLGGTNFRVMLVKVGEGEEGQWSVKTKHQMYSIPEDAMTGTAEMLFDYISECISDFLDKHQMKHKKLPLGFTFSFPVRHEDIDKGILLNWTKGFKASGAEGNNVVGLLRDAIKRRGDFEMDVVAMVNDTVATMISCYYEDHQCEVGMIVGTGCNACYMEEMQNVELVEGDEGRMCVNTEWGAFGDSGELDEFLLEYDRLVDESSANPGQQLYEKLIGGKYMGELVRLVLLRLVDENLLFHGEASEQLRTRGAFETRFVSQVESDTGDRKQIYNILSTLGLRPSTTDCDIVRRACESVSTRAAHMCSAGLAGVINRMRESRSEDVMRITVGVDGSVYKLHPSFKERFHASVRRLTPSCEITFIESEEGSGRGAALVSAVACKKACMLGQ
Hexokinase-4 (Homo sapiens) + Glucokinase regulatory protein (Homo sapiens), sequence (Q14397 whole entry, looked up): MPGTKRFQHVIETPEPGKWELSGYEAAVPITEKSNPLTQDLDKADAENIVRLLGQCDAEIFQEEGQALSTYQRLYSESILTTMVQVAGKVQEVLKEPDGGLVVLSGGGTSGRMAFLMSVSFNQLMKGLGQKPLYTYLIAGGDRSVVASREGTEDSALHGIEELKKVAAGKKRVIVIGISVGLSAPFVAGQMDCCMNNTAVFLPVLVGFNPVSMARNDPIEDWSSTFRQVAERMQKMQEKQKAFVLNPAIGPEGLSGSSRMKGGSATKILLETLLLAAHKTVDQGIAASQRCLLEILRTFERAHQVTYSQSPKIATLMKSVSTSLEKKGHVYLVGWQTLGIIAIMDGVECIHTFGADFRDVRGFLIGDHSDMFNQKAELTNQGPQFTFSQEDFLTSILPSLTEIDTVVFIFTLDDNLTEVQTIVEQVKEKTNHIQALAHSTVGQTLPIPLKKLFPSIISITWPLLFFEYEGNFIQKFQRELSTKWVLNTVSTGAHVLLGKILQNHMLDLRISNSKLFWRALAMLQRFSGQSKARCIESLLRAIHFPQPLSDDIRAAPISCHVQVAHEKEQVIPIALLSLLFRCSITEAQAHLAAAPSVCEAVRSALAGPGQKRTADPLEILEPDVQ
Atrial natriuretic peptide receptor 2 (Homo sapiens), sequence (P20594 whole entry, looked up): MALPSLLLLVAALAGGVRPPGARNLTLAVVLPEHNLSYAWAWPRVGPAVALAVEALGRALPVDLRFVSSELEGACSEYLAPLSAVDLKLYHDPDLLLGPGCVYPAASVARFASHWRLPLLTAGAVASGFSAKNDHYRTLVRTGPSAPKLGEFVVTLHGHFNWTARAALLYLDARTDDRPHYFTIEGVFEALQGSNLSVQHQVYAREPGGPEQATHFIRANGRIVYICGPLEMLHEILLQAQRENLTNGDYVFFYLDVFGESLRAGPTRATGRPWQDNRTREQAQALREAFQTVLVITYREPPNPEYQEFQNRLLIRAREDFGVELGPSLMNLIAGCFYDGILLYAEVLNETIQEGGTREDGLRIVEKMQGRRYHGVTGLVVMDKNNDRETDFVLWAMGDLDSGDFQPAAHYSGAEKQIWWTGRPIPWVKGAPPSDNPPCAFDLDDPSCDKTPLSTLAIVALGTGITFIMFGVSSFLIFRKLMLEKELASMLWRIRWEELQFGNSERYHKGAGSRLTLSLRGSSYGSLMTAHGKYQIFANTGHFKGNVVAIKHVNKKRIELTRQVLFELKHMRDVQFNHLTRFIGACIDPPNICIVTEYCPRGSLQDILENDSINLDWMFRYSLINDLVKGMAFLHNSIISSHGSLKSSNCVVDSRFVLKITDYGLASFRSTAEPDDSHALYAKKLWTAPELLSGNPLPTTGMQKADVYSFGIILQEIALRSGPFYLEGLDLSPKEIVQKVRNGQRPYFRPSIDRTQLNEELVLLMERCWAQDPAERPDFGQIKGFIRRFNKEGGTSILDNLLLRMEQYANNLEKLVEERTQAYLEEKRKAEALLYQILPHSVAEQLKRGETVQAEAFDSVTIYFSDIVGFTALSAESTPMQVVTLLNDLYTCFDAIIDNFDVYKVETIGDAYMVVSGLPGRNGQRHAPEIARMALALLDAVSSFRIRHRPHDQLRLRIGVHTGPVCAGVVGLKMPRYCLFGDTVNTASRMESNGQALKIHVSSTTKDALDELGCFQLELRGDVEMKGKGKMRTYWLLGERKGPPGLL

C[C@H]1C2Cc3ccc(O)cc3[C@@]1(C)CCN2CC1CC1
Potency [1]: inactive
outcome [2]: inactive

[Cl-].[Cl][Pt].[NH2-].[NH2-].c1ccncc1
Potency [1]: inactive
outcome [2]: inactive

CN1CCC[C@@H]1Cc1c[nH]c2ccc(Nc3ncccc3[N+](=O)[O-])cc12
Potency [1]: inactive
Potency [3]: inactive
outcome [2]: inactive

C=CCN1C[C@@H](C)N([C@H](c2ccc(C(=O)N(CC)CC)cc2)c2cccc(OC)c2)C[C@@H]1C
outcome [4]: inactive
Potency [1]: inactive
outcome [5]: inactive
Potency [6]: inactive
Potency [7]: inactive

CCCn1c(=O)c2[nH]c(C3CCCC3)nc2n(CCCOC(=O)c2ccc(S(=O)(=O)F)cc2)c1=O
outcome [4]: inactive
max response [8]: 11.9% (inactive)
Potency [1]: inactive
outcome [5]: inactive
Potency [9]: inactive
Potency [7]: inactive
outcome [2]: inactive

CN(C(=O)Cc1ccc(Cl)c(Cl)c1)C(CN1CCCC1)c1cccc(OCC(=O)O)c1 (stereo not given)
outcome [4]: inactive
max response [8]: 13% (inactive)
Potency [1]: inactive
outcome [5]: inactive
Potency [6]: inactive
Potency [7]: inactive
outcome [2]: inactive

CC(C)(C)OC(=O)NC1[C@H]2CNC[C@@H]12 (stereo not given in full)
Potency [1]: inactive
outcome [2]: inactive

CCCN1CCc2cc(O)cc3c2[C@H]1Cc1ccc(O)c(O)c1-3
outcome [4]: inactive
Potency [8]: 2.51 µM (active)
Potency [1]: inactive
outcome [5]: inactive
Potency [6]: inactive
Potency [7]: inactive
outcome [2]: inactive

CN1CC[C@@]2(C)c3cc(OC(=O)Nc4ccccc4)ccc3N(C)[C@@H]12
Potency [1]: 10 µM (active)
Potency [9]: inactive
Potency [6]: inactive
Potency [7]: inactive
outcome [2]: inactive

CC(=O)c1c(O)c(C)c(O)c(Cc2c(O)c3c(c(C(=O)/C=C/c4ccccc4)c2O)OC(C)(C)C=C3)c1O
outcome [4]: inactive
max response [8]: 17.7% (inactive)
remaining parasite growth % (stronger effect = lower value) [10]: -0.946%
activity, percent of control [11]: -0.827%
remaining proliferation (% of control), lower = more inhibition [12]: -2.57%
Potency [1]: inactive
outcome [5]: inactive
Potency [6]: inactive

CO[C@H]1CC=C2CCN3CCC4=C(CC(=O)OC4)[C@]23C1
outcome [4]: inactive
max response [8]: -3.4% (inactive)
Potency [1]: inactive
outcome [5]: inactive
Potency [6]: inactive
Potency [7]: inactive
outcome [2]: inactive

C=CCN(C1=NCCN1)c1c(Cl)cccc1Cl
max response [8]: -1.3% (inactive) and 35.7% (inactive)
outcome [5]: inactive
Potency [13]: inactive
Potency [14]: inactive
Potency [3]: inactive
Potency [9]: inactive
Potency [6]: inactive
Potency [7]: inactive

C[C@H](N)CN1CCc2ccc(Br)cc21
outcome [4]: inactive
Potency [8]: 7.43 µM (active)
remaining parasite growth % (stronger effect = lower value) [10]: 99.2%
activity, percent of control [11]: 24.2%
Potency [1]: inactive
outcome [5]: inactive
Potency [9]: inactive
Potency [7]: inactive
outcome [2]: inactive

Oc1ccc2c3c1O[C@H]1c4[nH]c5ccccc5c4C[C@@]4(O)C(C2)N(CC2CC2)CCC314 (stereo not given in full)
outcome [4]: inactive
parasite growth, % of DMSO control [15]: 5.78%
parasite growth remaining, % of DMSO control (lower = more inhibition) [16]: 28.3%
parasite growth, % of control (lower = inhibition) [17]: 12.6%
growth, % of control [18]: 5.24%
Potency [1]: inactive
outcome [5]: inactive
Potency [6]: inactive
Potency [7]: inactive
outcome [2]: inactive

N[C@@H](Cn1oc(=O)[nH]c1=O)C(=O)O
outcome [4]: inactive
max response [8]: 11.5% (inactive)
Potency [1]: inactive
outcome [5]: inactive
Potency [6]: inactive
Potency [7]: inactive
outcome [2]: inactive

CCCN(CCC)C1Cc2cc(OC)c(OC)cc2C1
max response [8]: 13.4% (inactive)
Potency [1]: inactive
outcome [5]: inactive
Potency [9]: inactive
Potency [7]: inactive
outcome [2]: inactive
